98 compounds from PubChem BioAssay AID1022 (Emory University Molecular Libraries Screening Center, 2008) can be followed below.

Out of some 220,000 compounds screened, about 3,300 (1.5%) were called active. Shown is part of a subset that was picked to be rich in actives. A number with no mark means an inactive call.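 Rule for the calls: active = compounds that cut the protein-peptide binding signal by more than 50% relative to plate controls in a single-dose test; inactive = the rest.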

Sequence of Induced myeloid leukemia cell differentiation protein Mcl-1 (Homo sapiens) (Q07820 whole entry, looked up): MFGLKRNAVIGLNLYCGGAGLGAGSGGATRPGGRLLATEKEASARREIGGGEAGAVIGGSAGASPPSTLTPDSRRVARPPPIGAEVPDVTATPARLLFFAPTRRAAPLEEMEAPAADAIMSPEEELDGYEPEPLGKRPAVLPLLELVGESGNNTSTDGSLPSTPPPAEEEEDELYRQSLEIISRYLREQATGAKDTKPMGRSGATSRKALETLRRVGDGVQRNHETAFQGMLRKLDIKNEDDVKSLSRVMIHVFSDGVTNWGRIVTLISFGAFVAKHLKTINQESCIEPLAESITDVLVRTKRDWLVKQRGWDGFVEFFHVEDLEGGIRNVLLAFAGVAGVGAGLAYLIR

The test has as its target Induced myeloid leukemia cell differentiation protein Mcl-1 (Homo sapiens) (UniProt Q07820). The test can be described thus: Mcl-1/Noxa binding inhibitors, primary screen, biochemical, TR-FRET, 1536-well (AID 1022).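 Note: His-tagged Mcl-1 with rhodamine Noxa BH3 peptide and terbium anti-His antibody; 0% = Mcl-1 plus Noxa peptide wells and 100% = peptide-only wells.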 The conditions noted are these: TR-FRET Mcl-1/Noxa peptide binding, 2 h; at 21.7 µM; hits give high values. On the technique in general: TR-FRET usually uses a lanthanide donor and a delayed reading to cut background.
In general, inhibition refers to the change of the read-out against control, counted positive when it falls. In the case of `COc1ccc(-c2ccc(OC(=O)NC3CCS(=O)(=O)C3)cc2)cc1` (stereo not drawn), the inhibition was -3.15%. `O=C(Nc1ccc(F)cc1)N1CCN(c2ccc(F)cc2)CC1`: the inhibition was -20.8%. The figure for `COc1ccc(Nc2nc(-c3ccccc3)cs2)cc1` is 13.3%; for `C=CCSC(CC)(CC)C(N)=O` it is -9.07%; for `COC(=O)N(NC(=O)C(O)(C(C)C)C(C)C)c1ccccc1` it is -6.13%.

For `O=C(O)CC1=C(Nc2ccccc2)C(=O)N(c2ccccc2)C1c1ccc(Cl)cc1` (stereo not drawn), the inhibition is -6.85%. `CCOC(=O)c1cnc2[nH]c3ccccc3n2c1=O`: the inhibition is 22%.

`CCC(C)N1C(=S)SC(C)(C)C1N(O)C(=O)NC1CCCCC1` (stereo not drawn): the inhibition is -0.12%. For the compound `O=C(Nc1nnc(SCc2c(Cl)cccc2Cl)s1)c1cccc([N+](=O)[O-])c1`, the inhibition was 27.4%. The figure for `Cc1c(NC(=O)/C=C/C(=O)O)cccc1[N+](=O)[O-]` is -3.3%. The figure for `COc1cccc2c(C)c(C(=O)O)[nH]c12` is 83.1% (active); for `Cc1ccc2cc(/C=N/NC(=O)[C@@H]3CCCN3)c(Cl)nc2c1` it is 5.95%. Turning to `CCC(CC)C(=O)Nc1ccc(S(=O)(=O)Nc2nccs2)cc1`, the inhibition is -30.3%. `N=C1/C(=C/c2cccn2-c2cccc([N+](=O)[O-])c2)C(=O)N=C2SC=CN12`: the inhibition was 64.6% (active). Turning to `COc1ccc(-c2csc(Nc3ccccn3)n2)cc1`, the inhibition was 19.1%.

Take `O=C(NNC(=S)Nc1ccc(F)cc1)[C@H]1C[C@@H]1c1ccccc1`: the inhibition was -82.4%.

For `O=C(C[n+]1ccc2c(c1)nnn2-c1ccccc1)c1ccc(Cl)cc1`, the inhibition was 4.1%.

For the compound `Cc1ccc(N=C2NC(=O)/C(=C/C=C/c3ccco3)S2)cc1C`, the inhibition was 107% (active). On to `O=C(NCCCN1CCN(c2ccc(F)cc2)CC1)Nc1ccc([N+](=O)[O-])cc1`, for which the inhibition was 52% (active). Take `O=C(Nc1ccc(S(=O)(=O)Nc2nccs2)cc1)c1cc(=O)[nH]c2ccccc12`: the inhibition is 38.3%.

Turning to `Nc1c(C(=O)c2cccs2)sc2nsc(SCCN3CCCCC3)c12`, the inhibition was -16.9%. For `O=C(CSc1nnc(-c2ccco2)n1Cc1ccccc1)NC(=O)NCc1ccco1`, the inhibition is 31.8%. The figure for `Clc1ccc(C2=CSC3=Nc4cccc5cccc(c45)N23)cc1` is 61.8% (active); for `COC(OC)c1ccnc(SCc2ccccc2Cl)n1` it is 2.7%.

As for `COc1cc(OC)c(C(=O)Nc2ccccc2-c2ccccc2)cc1OC`, the inhibition is 2.98%. Regarding `C/C=C(\C)C(=O)N1CC2(CC(c3cccc(NC(=O)CCCCC)c3)=NO2)C[C@@H]1C(N)=O` (stereo partly drawn), the inhibition was -15.7%. As for `Cc1ccc(-c2cc(C(=O)Nc3nn[nH]n3)c3ccccc3n2)c(C)c1`, the inhibition is 10.4%.

`CCn1cc(C(=O)NCc2ccc3c(c2)OCO3)c2cc(OC)c(OC)cc2c1=O`: the inhibition was 74.5% (active). Under `CCn1cc(C(=O)NCC2COc3ccccc3O2)c2cc(OC)c(OC)cc2c1=O` (stereo not drawn) stands -0.39%; under `Cc1nn(CC(=O)Nc2ccc(N(C)C)cc2)c(C)c1[N+](=O)[O-]`, 73.9% (active); under `CCN(CC)CCN(C(=O)c1cccc([N+](=O)[O-])c1)c1nc2ccc(OC)cc2s1`, 19.8%.

Regarding `CCCCNC(=O)OCCSCCS(=O)(=O)c1ccc(Cl)cc1`, the inhibition is -6.78%. Turning to `Cc1ccc(/C=C(\C#N)C(=O)Nc2cccc3ncccc23)o1`, the inhibition is 65.7% (active).

Take `O=C(NCC(c1cccs1)N1CCOCC1)c1cc(-c2ccccn2)nc2ccccc12` (stereo not drawn): the inhibition is -1.37%. In the case of `O=C(Cn1nnc(-c2ccccc2)n1)N/N=C/c1ccc(-c2ccc(Cl)cc2)o1`, the inhibition is 54.1% (active).

As for `CCn1c(SCC(=O)Nc2sc(C)c(C)c2C#N)nnc1C1CC1`, the inhibition was 29.1%. The figure for `O=[N+]([O-])c1cc(Cl)cc(/C=N/NC(=S)Nc2cc(S(=O)(=O)N3CCOCC3)ccc2Cl)c1O` is 100% (active); for `O=C(Cc1ccccc1)N1N=C(c2ccncc2)CC1(O)C(F)(F)F` (stereo not drawn) it is -12.4%. Consider `CC(NC(=O)COC(=O)c1ccc(Cl)cc1O)c1ccc(F)cc1` (stereo not drawn), for which the inhibition is 0.03%. Under `CCOc1ccc(N=C2NC(=O)S/C2=C\c2ccc(O)cc2)cc1` stands 98.8% (active); under `O=C(COC(=O)C12CC3CC(CC(C3)C1)C2)NCc1ccco1`, 54.8% (active).

For the compound `O=C(COC(=O)CCC(=O)c1cccs1)NCc1ccco1`, the inhibition is 41%.

For the compound `O=C(CC12CC3CC(CC(C3)C1)C2)NCc1ccco1`, the inhibition was 2.69%. Under `COc1ccc(NC(=S)N2CCc3cc(OC)c(OC)cc3C2)cc1` stands 11.1%; under `CC(/C=N/NC(=O)c1cc(-c2ccc3ccccc3c2)n[nH]1)=C\c1ccco1`, 78.8% (active).

Turning to `Cc1ccc(-c2cc(C(=O)N/N=C/C=C/c3ccco3)c3ccccc3n2)cc1C`, the inhibition was 19.7%. Turning to `CC(/C=N/NC(=O)c1ccncc1)=C\c1ccco1`, the inhibition was 16.1%. As to `COc1ccc(NC(=O)CSc2ncnc3[nH]ncc23)cc1`, the inhibition was 16.1%. The figure for `CCN(CC)c1ccc(NC(=O)C2CCC(CNc3c(N4CCCC4)c(=O)c3=O)CC2)c(C)c1` (stereo not drawn) is 19.7%; for `O=[N+]([O-])c1ccc(N2CCN(c3ccc(O)cc3)CC2)c(Cl)c1` it is 65.2% (active); for `O=C(O)C1CCN(c2ccc([N+](=O)[O-])cc2[N+](=O)[O-])CC1` it is 23.9%. The figure for `COc1ccc(N2CCN(c3ccc([N+](=O)[O-])cc3Cl)CC2)cc1` is 11.9%; for `O=C(N/N=C/c1ccc(Cl)cc1)c1nc2ccc([N+](=O)[O-])cc2c(=O)[nH]1` it is 71.4% (active); for `Cc1nc2ccccc2cc1C(=O)N/N=C/c1ccc([N+](=O)[O-])cc1` it is 9.39%.

As for `O=C(N/N=C/c1ccc([N+](=O)[O-])cc1)c1c[nH]c2ccccc12`, the inhibition is 14.4%.

With `CN1CCc2ccccc2C1Cc1ccccc1NC(=O)c1sc2ccccc2c1Cl` (stereo not drawn), the inhibition is -2.87%.

Consider `FC(F)(F)c1nc(-c2ccccc2)ncc1-c1nnnn1-c1ccccc1`, for which the inhibition was 35.2%. The figure for `C=CCNC(=S)N/N=C/c1ccc(C)s1` is 7.32%; for `Cc1nnc2sc(-c3ccco3)nn12` it is 3.91%; for `Fc1ccc(-c2ccc(-c3nn4c(-c5ccco5)nnc4s3)o2)cc1` it is 71% (active). The figure for `FC(F)(F)c1nnc2sc(-c3ccco3)nn12` is 2.95%; for `Cc1ccc(OCC(=O)Nc2nnc(-c3ccco3)s2)cc1` it is 17.5%; for `CNc1nnc(-c2ccco2)s1` it is 6.49%.

For the compound `COc1ccc(OCC(=O)Nc2nnc(-c3ccco3)s2)cc1`, the inhibition was 87.4% (active). The figure for `Cc1c([N+](=O)[O-])c(N)nn1C` is 12.1%; for `COc1ccc(-c2nc(CS(=O)CC(=O)N3CCc4ccccc4C3)c(C)o2)cc1` (stereo not drawn) it is 18.7%; for `Cc1ccc(-c2nc(CS(=O)CC(=O)NC3CCCC3)c(C)o2)cc1` (stereo not drawn) it is 10%.

`Cc1ccc(-c2nc(CS(=O)CC(=O)N3CCN(c4ncccn4)CC3)c(C)o2)cc1` (stereo not drawn): the inhibition was 54.7% (active). Take `CC(C)(C)c1ccc(CCC2OCC(CN3CCOCC3)O2)cc1` (stereo not drawn): the inhibition was -0.05%.

With `CCCN(CCC)S(=O)(=O)c1ccc(C(=O)NNC(=O)c2cc(OC)c(OC)c(OC)c2)cc1`, the inhibition is 14.9%. The figure for `C/C=C/C(=O)Nc1ccc(N2CCN(c3ccc(C(F)(F)F)cn3)CC2)nc1` is 4.65%.

For `O=C(NCc1ccccn1)c1cc(-c2ccccc2Cl)on1`, the inhibition is 8.56%. The figure for `O=C(CC(c1ccccc1)c1cc(Cl)ccc1O)NCCN1CCOCC1` (stereo not drawn) is -4.69%; for `O=C(Nc1ccc(Cl)cc1)c1ccsn1` it is 11.5%. Regarding `COCCOC(=O)c1sc(=S)n(CCOC)c1N`, the inhibition was 51.1% (active). For `CC(C)CCN1NC2(CCC(C)CC2)NC1=S` (stereo not drawn), the inhibition was 10.8%.

On to `NC(=O)c1c(NC(=O)CSc2nc(N)cc(=O)[nH]2)sc2c1CCCC2`, for which the inhibition is 39.5%. As to `CN(C)c1ccc(/C=N\S(=O)(=O)c2ccccc2)cc1`, the inhibition is 2.37%. The figure for `CCCCCn1c(=O)c(C(=O)OCC)c(Cl)c2ccccc21` is -2.04%; for `CCOc1ccc(/C=N/Nc2nncc(-c3ccccc3)n2)cc1OC` it is 14.2%.

Turning to `Cc1nc(C(=O)N2CCCC(C(=O)c3ccc(Cl)cc3)C2)cs1` (stereo not drawn), the inhibition was -4.61%.

As to `COc1ccc2c(c1)C(=C(C#N)C#N)C(=O)N2CCc1ccccc1`, the inhibition is -4.33%. In the case of `CCOC(=O)c1sc2nc(C)[nH]c(=O)c2c1C`, the inhibition is -7.23%. Consider `O=C(NC1CCCCC1)N1CCc2[nH]c3ccccc3c2C1`, for which the inhibition was -13%.

Take `Cc1ccc(C)c(SCc2nc3sc(C(=O)O)c(C)c3c(=O)[nH]2)c1`: the inhibition was 7.18%. Under `COc1ccc(OC)c(C(=O)c2ccc(Cl)cc2)c1` stands 6.99%; under `CCn1nc(C)c(/C=N/NC(=O)Cc2ccc(Cl)cc2)c1C`, 91.8% (active). The figure for `C=CCNC(=S)N1CCc2[nH]c3ccccc3c2C1` is 2.21%. Under `Cc1coc2c(O)cc3c(c12)OC1(N2CCCCC2)C(=O)NCCCC31` (stereo not drawn) stands 62.4% (active); under `Nc1ccc(-c2sc(N)nc2-c2ccccc2)cc1`, 26.2%. Turning to `CCn1c2ccccc2c2cc(NC(=O)CNC)ccc21`, the inhibition is 43.9%. The figure for `CC(C)Cc1nc(Cl)c(C#N)c2c1CCC2` is 1.09%.

In the case of `O=C(CCn1nnc2ccccc2c1=O)N[C@@H](Cc1c[nH]c2ccccc12)C(=O)O`, the inhibition was 18.9%. For the compound `Cc1nn(Cc2ccc(Cl)cc2)c(Cl)c1/C=N/NC(=O)c1cccnc1`, the inhibition was 27.5%. `CCOC(=O)C1C(c2ccc(OC)c(OC)c2)c2c([nH][nH]c2=O)CC1(C)O` (stereo not drawn): the inhibition was -16.2%. The figure for `COc1ccc(OCC(O)CNCCNc2nccc(C(F)(F)F)n2)cc1` (stereo not drawn) is -8.04%; for `COc1ccc(Nc2cc(Cl)ccc2C(=O)O)cn1` it is 11%.

In the case of `O=C(Nc1ccc(Cl)cc1)N1CCc2[nH]c3ccccc3c2C1`, the inhibition was 104% (active).
